Experimental data from PubChem BioAssay AID1028 (SRMLSC, 2008).
Entries with a potency or affinity are not part of this list. Unmarked numbers belong to inactive results.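 Rule for the calls: active = enzyme inhibitor confirmed by dose series, half-maximal inhibitory concentration at most 40 µM; inactive = the rest.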

What follows are molecules tested against diphosphomevalonate decarboxylase (Streptococcus pneumoniae D39) (UniProt Q9FD53) (assay: diphosphomevalonate decarboxylase inhibitor confirmation – biochemical, cuvette format, coupled NADH fluorescence (AID 1028)). Conditions: purified DPM-DC, rate, at 50 µM, active compounds read high.

Row | Compound | inhibition [%]
1 | Nc1ccc2oc(-c3cccc(Cl)c3)nc2c1 | 8.07
2 | COc1ccc2oc(-c3cccc(N)c3)nc2c1 | -0.79
3 | Cc1ccc(C)c(-c2nc3cccc(N)c3o2)c1 | -0.39
4 | Cc1ccc(C)c(-c2nc3cc([N+](=O)[O-])ccc3o2)c1 | 1.75
5 | Fc1cccc(-c2nc3ccccc3o2)c1 | 4.51
6 | COc1ccc2oc(-c3ccc([N+](=O)[O-])cc3)nc2c1 | 1.63
7 | COc1ccc(-c2nc3cc(N)ccc3o2)cc1 | 13.2
8 | O=C(c1ccccc1-n1sc2ccccc2c1=O)N1CCCCC1 | 16.1
9 | CCN(CC)C(=O)c1ccccc1-n1sc2ccccc2c1=O | 14.9
10 | Cc1ccc(C)c(-c2nc3cc(N)ccc3o2)c1 | 0.87
11 | Cc1ccc(C)c(-c2nc3ccc(N)cc3o2)c1 | 13
12 | COc1ccc2nc(-c3ccccc3C)oc2c1 | 4.59
13 | CCCN(CCC)C(=O)c1ccccc1-n1sc2ccccc2c1=O | 14.3
14 | COc1ccc(OC)c(-c2nc3cc(N)ccc3o2)c1 | 10.3
15 | COc1ccc2oc(-c3ccc(N)cc3)nc2c1 | 7.74
16 | O=C(c1ccccc1-n1sc2ccccc2c1=O)N1CCOCC1 | 13.7
17 | COc1ccc(-c2nc3ccccc3o2)cc1 | 6.86
18 | COc1ccc2oc(-c3ccc(C)cc3)nc2c1 | -3.06
19 | Cc1cccc(-c2nc3ccccc3o2)c1 | 5.31
20 | Cc1ccc(-c2nc3cc(N)ccc3o2)cc1F | 16
21 | Cc1ccccc1-c1nc2cc(N)ccc2o1 | 6.79
22 | Cc1ccccc1-c1nc2ccccc2o1 | 1.75
23 | COc1ccc2nc(-c3ccc(C)cc3)oc2c1 | 5.23
24 | CN(C)C(=O)c1ccccc1-n1sc2ccccc2c1=O | 16.7
